In PubChem BioAssay (NCI):
Compounds without any hit were thinned out: in the full panel of roughly 79,000, 15% have a hit. The source made the active and inactive calls. Cut-off read from the data, not from the text of the source: active = growth inhibition above about 70%; inactive = the rest.

What was measured:
[1] = NCI Yeast Anticancer Drug Screen. Data for the rad52 strain (AID 147);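 note: 0% = growth of vehicle-treated control cultures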; conditions: S. cerevisiae rad52 mutant growth inhibition, hits give high values
How it was run: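 Inhibition of yeast growth, referenced to vehicle controls, was the measured output for a strain with defective DNA damage repair.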

[2] = NCI Yeast Anticancer Drug Screen. Data for the wt1 strain (AID 149);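 note: 0% = growth of vehicle-treated wt1 cultures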; conditions: S. cerevisiae wt1 strain (SPY 50644) growth inhibition, hits give high values
How it was run: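 Vehicle-normalised growth inhibition; strain wt1; compound exposure.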

[3] = NCI Yeast Anticancer Drug Screen. Data for the rad50EPP+ strain (AID 151);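 note: 0% = growth of vehicle-treated control cultures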; conditions: S. cerevisiae rad50 mutant strain, hits give high values
How it was run: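 Genetically defined yeast (rad50EPP+, DNA damage repair alteration) is grown with compound, and inhibition of growth is expressed relative to vehicle-treated controls.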

[4] = NCI Yeast Anticancer Drug Screen. Data for the mgt1 strain (AID 153); conditions: S. cerevisiae mgt1 mutant growth inhibition, hits give high values
How it was run: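 In the mgt1 strain, test compounds were added and growth inhibition was determined relative to vehicle-treated controls.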

[5] = NCI Yeast Anticancer Drug Screen. Data for the rad50 strain (AID 155);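 note: 0% = growth of vehicle-only cultures of the same strain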; conditions: S. cerevisiae rad50 strain growth inhibition, hits give high values
How it was run: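 A DNA repair-deficient yeast mutant serves as the test organism; compound-induced growth inhibition is calculated against vehicle-treated cells.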

[6] = NCI Yeast Anticancer Drug Screen. Data for the mec2-1 strain (AID 157); conditions: S. cerevisiae mec2-1 strain, hits give high values
How it was run: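 Each compound was tested on mec2-1 yeast, a strain altered in DNA damage repair or cell cycle control. Growth inhibition is reported relative to vehicle.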

[7] = NCI Yeast Anticancer Drug Screen. Data for the rad14 strain (AID 159);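 note: 0% = growth of vehicle-treated control cultures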; conditions: S. cerevisiae rad14 strain growth inhibition, hits give high values
How it was run: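 Vehicle-treated cultures served as the baseline for growth inhibition of a DNA repair-mutant yeast strain exposed to each compound.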

[8] = NCI Yeast Anticancer Drug Screen. Data for the sgs1 mgt1 strain (AID 161);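 note: 0% = growth of cultures given vehicle only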; conditions: S. cerevisiae sgs1 mgt1 strain, hits give high values
How it was run: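 Genetically altered yeast, compound exposure, growth inhibition relative to vehicle.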

[9] = NCI Yeast Anticancer Drug Screen. Data for the CLN2oe strain (AID 163);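 note: 0% = growth of vehicle-only control cultures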; conditions: S. cerevisiae CLN2oe strain, hits give high values
How it was run: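 First, the altered yeast strain was treated with each compound; second, its growth was measured; finally, inhibition was derived by comparison with vehicle controls.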

[10] = NCI Yeast Anticancer Drug Screen. Data for the cln2 rad14 strain (AID 165);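 note: 0% = growth equal to vehicle treated cultures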; conditions: S. cerevisiae cln2 rad14 strain, hits give high values
How it was run: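 Test compounds were added to cln2 rad14 yeast cultures; inhibition of growth was then determined by comparison with vehicle treatment.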

[11] = NCI Yeast Anticancer Drug Screen. Data for the bub3 strain (AID 167); conditions: S. cerevisiae bub3 mutant strain, hits give high values
How it was run: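 Inhibition values come from growth of compound-treated mutant yeast normalised to vehicle-treated controls.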

[12] = NCI Yeast Anticancer Drug Screen. Data for the wt2 strain (AID 169);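 note: 0% = growth of vehicle-treated yeast cultures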; conditions: S. cerevisiae wt2 strain growth inhibition, hits give high values
How it was run: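 The panel's yeast strains carry defined changes in DNA repair or cell cycle genes. Each strain is grown with compound, and growth loss is scored relative to vehicle.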

[13] = NCI Yeast Anticancer Drug Screen. Data for the mlh1 strain (AID 171);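 note: 0% = growth of vehicle-treated control cultures of the same strain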; conditions: S. cerevisiae mlh1 strain growth inhibition, hits give high values
How it was run: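 Inhibition values reflect reduced yeast growth in the presence of compound, referenced to vehicle controls, using a strain chosen for its alteration in DNA repair or cell cycle control.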

[14] = NCI Yeast Anticancer Drug Screen. Data for the sgs1 strain (AID 173);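 note: 0% = growth of vehicle-only control cultures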; conditions: S. cerevisiae sgs1 mutant, hits give high values
How it was run: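 Vehicle-treated cultures served as reference for growth inhibition of a yeast strain altered in DNA damage repair or cell cycle control after compound exposure.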

[15] = NCI Yeast Anticancer Drug Screen. Data for the mlh1 rad18 strain (AID 175); conditions: S. cerevisiae mlh1 rad18 strain growth inhibition, hits give high values
How it was run: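 Inhibition values reflect reduced growth of mutant yeast versus vehicle-treated controls following compound exposure; the mutations affect DNA damage repair.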

[16] = NCI Yeast Anticancer Drug Screen. Data for the rad18 strain (AID 177); conditions: S. cerevisiae rad18 mutant growth inhibition, hits give high values
How it was run: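 Steps: expose repair-mutant yeast to compound; measure growth; express as inhibition relative to vehicle control.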

[17] = at 5.0 µM (retest, dose inferred, filed as 0.5)
[18] = at 50.0 µM (retest, dose inferred, filed as 5.0)

Measured: growth inhibition

O=C(CC(=O)n1nc(-c2ccccc2)c(N=Nc2ccccc2C(=O)O)c1-c1ccccc1)Nc1ccc(Cl)cc1
inactive: [1]; at 1.2 µM -2% | [1]; at 3.7 µM -1% | [1]; at 11.0 µM -1% | [1]; at 33.0 µM -2% | [1]; at 100.0 µM 8% | [2]; at 1.2 µM -1% | [2]; at 3.7 µM -4% | [2]; at 11.0 µM -3% | [2]; at 33.0 µM -4% | [2]; at 100.0 µM -4% | [3]; at 1.2 µM 2% | [3]; at 3.7 µM 6% | [3]; at 11.0 µM 15% | [3]; at 33.0 µM 23% | [3]; at 100.0 µM 37% | [4]; at 1.2 µM -2% | [4]; at 3.7 µM -3% | [4]; at 11.0 µM -5% | [4]; at 33.0 µM -6% | [4]; at 100.0 µM 7% | [5]; at 1.2 µM -2% | [5]; at 3.7 µM 1% | [5]; [17] 7% | [5]; at 11.0 µM 1% | [5]; at 33.0 µM 2% | [5]; [18] 16% | [5]; at 50.0 µM 49% | [5]; at 100.0 µM 14% | [6]; at 1.2 µM -2% | [6]; at 3.7 µM -1% | [6]; [17] 3% | [6]; at 11.0 µM -2% | [6]; at 33.0 µM -3% | [6]; [18] 4% | [6]; at 50.0 µM 36.2% | [6]; at 100.0 µM 2% | [7]; at 1.2 µM -1% | [7]; at 3.7 µM 2% | [7]; at 11.0 µM 3% | [7]; at 33.0 µM 3% | [7]; at 100.0 µM 29% | [8]; [17] -5% | [8]; [18] 20% | [8]; at 50.0 µM 41.7% | [9]; at 1.2 µM -4% | [9]; at 3.7 µM -3% | [9]; at 11.0 µM -7% | [9]; at 33.0 µM -10% | [9]; at 100.0 µM -15% | [10]; [17] 2% | [10]; [18] 24% | [10]; at 50.0 µM 9.4% | [11]; at 1.2 µM 8% | [11]; at 3.7 µM 15% | [11]; [17] 6% | [11]; at 11.0 µM 28% | [11]; at 33.0 µM 46% | [12]; at 1.2 µM -3% | [12]; at 3.7 µM -3% | [12]; at 11.0 µM -3% | [12]; at 33.0 µM -6% | [12]; at 100.0 µM 4% | [13]; at 1.2 µM -2% | [13]; at 3.7 µM -3% | [13]; at 11.0 µM -3% | [13]; at 33.0 µM -6% | [13]; at 100.0 µM 6% | [14]; at 1.2 µM -2% | [14]; at 3.7 µM -1% | [14]; at 11.0 µM 1% | [14]; at 33.0 µM 0% | [14]; at 100.0 µM 21% | [15]; [17] -11% | [15]; [18] 43% | [15]; at 50.0 µM 36% | [16]; at 1.2 µM -4% | [16]; at 3.7 µM -1% | [16]; at 11.0 µM 3% | [16]; at 33.0 µM 6% | [16]; at 100.0 µM 43%
active: [11]; [18] 71% | [11]; at 50.0 µM 88.7% | [11]; at 100.0 µM 72%
